Shown are actives, neighbours in structure and some others; about 18% of the full set was active somewhere.
CtBP-E1A blk: CtBP/E1A binding inhibition; actives 0.49% (n = 340,000); AlphaScreen GST-E1A/His-CtBP binding, 1536-well; stronger effect = lower value; activity change, % (test concentration not listed); AID 651724; in the data active = activity change below about -65%; inconclusive = mostly about -30% to -63%
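Steps: dispense buffer (Tris pH 8.0, NaCl 300 mM, TCEP 1 mM, BSA, Tween 20); add 5X protein mix (GST-E1A, His-CtBP, 125 nM each); pin 23 nL compound; 2 h at 37 °C, dark; add 5X beads (50 ug/mL); 1 h; read.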
Six1-Eya2 inh: Six1/Eya2 interaction inhibition; AlphaScreen GST-Six1/His-Eya2 binding, biochemical; stronger effect = lower value; activity change, % (test concentration not listed); actives 0.56% (n = 360,000); AID 651725; in the data active = activity change below about -65%; inconclusive = mostly about -30% to -63%
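GST-Six1 + His-Eya2 (5X stock: 250/500 nM); Tris pH 8.0, 300 mM NaCl, 0.05% BSA, 0.02% Tween 20; GSH donor/Ni acceptor beads; 1 h 37 °C dark; AlphaScreen readout.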
DT40 TDP1 no CPT: qHTS for Inhibitors of human tyrosyl-DNA phosphodiesterase 1 (TDP1): qHTS in cells in absence of CPT; Potency, µM (titrated, usually from 46.2 µM), for inactives: at the highest dose activity change, negative = growth inhibition, hits mostly inhibitors; DT40 Tdp1-/- hTDP1 cells, no CPT, ATP luminescence, 48 h; actives 15% (n = 420,000); AID 686978, 2013; note: potency is the fitted concentration of half-maximal effect; nearly all actives have a fitted effect of over 55% in size
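No-CPT arm: Tdp1-/-;hTDP1 DT40 cells (400/well) plus compounds, incubated ≥48 hr at 37 °C. Readout CellTiter-Glo luminescence.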
DT40 TDP1 CPT: DT40-hTDP1 cell growth loss with CPT; chicken DT40 Tdp1-/-;hTDP1 cells + 20 nM CPT, ATP luminescence, 48 h; Potency, µM (series often up to 46.2 µM), for inactives: at the top dose activity change, negative = growth inhibition, hits mostly inhibitors; actives 12% (n = 420,000); AID 686979; note: potency is the fitted concentration of half-maximal effect; nearly all actives have a fitted effect of over 55% in size
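Chicken DT40 Tdp1-/- cells stably complemented with human TDP1 were seeded at 400 cells/well in medium containing 20 nM camptothecin, exposed to pin-transferred compounds, and grown at 37 °C for at least 48 hr. Viability was read as ATP luminescence.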
TDP1 inh: inhibitors of human tyrosyl-DNA phosphodiesterase TDP1; Q9NUW8; recombinant TDP1, AlphaScreen DNA substrate cleavage; Potency, µM (highest dose often 130 µM), without a hit: at the top dose activity change, negative = inhibition, usual class: inhibitors; actives 0.28% (n = 350,000); note: potency is the fitted concentration of half-maximal effect; nearly all actives have a fitted effect of over 40% in size
Target sequence (Q9NUW8 whole entry, looked up): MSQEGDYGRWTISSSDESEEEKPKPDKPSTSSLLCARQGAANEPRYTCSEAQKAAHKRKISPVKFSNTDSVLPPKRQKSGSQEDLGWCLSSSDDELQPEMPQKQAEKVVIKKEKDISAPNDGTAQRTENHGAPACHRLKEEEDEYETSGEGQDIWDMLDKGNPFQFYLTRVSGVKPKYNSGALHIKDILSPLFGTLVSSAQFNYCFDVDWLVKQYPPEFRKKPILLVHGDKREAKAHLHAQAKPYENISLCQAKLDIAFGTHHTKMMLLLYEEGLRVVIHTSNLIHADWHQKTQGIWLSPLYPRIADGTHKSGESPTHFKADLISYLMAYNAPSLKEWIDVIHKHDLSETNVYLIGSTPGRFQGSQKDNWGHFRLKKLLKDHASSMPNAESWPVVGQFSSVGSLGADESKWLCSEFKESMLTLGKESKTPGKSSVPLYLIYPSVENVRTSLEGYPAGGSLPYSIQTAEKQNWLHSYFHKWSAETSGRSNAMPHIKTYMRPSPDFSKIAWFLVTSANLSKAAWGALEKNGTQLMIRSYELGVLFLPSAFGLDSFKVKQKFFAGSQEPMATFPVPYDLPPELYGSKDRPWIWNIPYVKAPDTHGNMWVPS
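Recombinant human Tdp1 (E. coli-expressed, 1 nM final) preincubated with compounds 15 min at room temperature, then 5'-biotin/3'-phosphotyrosine-FITC DNA substrate (15 nM final) added for 5 min. AlphaScreen beads (10 ug/ml final) added 10 min; cleavage lowers signal.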
IL1B secr inh: inflammasome signaling inhibition, IL-1 beta readout. THP-1 LPS/ATP IL-1B secretion, AlphaLISA, 16 h; stronger effect = lower value. activity change, % at 57.5 µM. actives 4.7% (n = 360,000). AID 743279; in the data active = activity change below about -50%; inconclusive = mostly about -30% to -49%
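Secreted IL-1B measured by AlphaLISA bead assay after 16 h compound exposure of THP-1 cells; compounds (final up to 57.5 uM) added 1 h before LPS (250 ng/mL) and ATP (1.25 mM) stimulation; lower signal means less secretion.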
The depositor's hits bear a star; i = inactive; ? = inconclusive; · = no result shown; [ ] = another dose, or the depositor's remark. Unless noted, calls come from the whole dose curve; as a rule, active = well fitted curve in the direction sought with a large enough effect; inconclusive = small, poorly fitted or top-dose-only effect, or another doubt; inactive = no such curve, though single readings can be large; an effect the other way counts as inactive or inconclusive. % is set by controls: 0 for no effect and ±100 for the full control effect.

SMILES	CtBP-E1A blk	Six1-Eya2 inh	DT40 TDP1 no CPT	DT40 TDP1 CPT	TDP1 inh	IL1B secr inh
O=C(CN1C(=O)S/C(=C/C=C/c2ccccc2)C1=O)Nc1ccc(C(=O)O)cc1	-8	-6	-21%	0%	-10%	-24
COc1ccc(N(CC(=O)NC2CC3CCC2C3)S(=O)(=O)c2ccccc2)cc1Cl (configuration not stated)	-4	-1	?	?	2%	-7
COc1ccc(C(=O)c2c(O)cc(-c3ccc(OC)cc3)oc2=O)cc1	-2	-3	0%	-5%	0%	11
Cc1nc2c(OCc3ccc(C(F)(F)F)cc3)cccn2c1N(C)C(=O)CCC1CCCC1	0	-4	?	?	·	-11
CCOC(=O)c1ccc(NC(=O)CSc2nc(N)c(NC(=O)c3ccc(Br)o3)c(=O)[nH]2)cc1	?	-79*	-16%	0%	-10%	i
N=c1c2c(n(Cc3ccc(Cl)cc3)c3c1CCC3)CCC2	-1	-2	2.3µM*	2.3µM*	6%	-67*
N#CCCn1c2ccccc2c2nc3ccccc3nc21	7	5	9.2µM*	?	-2%	-91*
CCc1ccc(NC(=O)Nc2nnc(N(C)C3CCCCC3)s2)cc1	·	·	?	?	9%	·
CCOC(=O)Nc1ccc(C)cc1NC(=O)OCC	7	-8	-14%	-8%	7%	22
CS(=O)(=O)N(CC(=O)N1CCCC1)Cc1ccc(F)cc1	·	6	11%	3%	1%	9
Cc1ccccc1-c1cc(C(=O)Nc2sc(C)c(C)c2C(N)=O)c2ccccc2n1	-14	-4	18µM*	16µM*	7%	-15
N#Cc1ccc(C(=O)Nc2cc3nn(-c4ccccc4)nc3cc2Cl)c(F)c1	·	·	·	·	5%	·
COc1ccc(NC(=O)CN(C)C(=O)CCCc2c[nH]c3ccccc23)cc1	-2	-20	?	-2%	-10%[0.505 µM]	8
O=C(CN1CCN(S(=O)(=O)c2ccccc2F)CC1)Nc1ccnn1C1CCCC1	·	-3	21µM*	?	2%[56.1 µM]	16
O=C(CCC(=O)OCC(=O)c1ccc([N+](=O)[O-])cc1)Nc1ccccc1Cl	2	5	?	18µM*	4%	5
Cc1cc(C)c(NC(=O)c2ccc3nccnc3c2)c(C)c1	2	-6	?	?	-4%	-15
Cc1ccc(Nc2nc(N)nc(CSc3nncn3C)n2)cc1	-28	?	-4%	20%	6%[56.1 µM]	14
CN(C)c1ccc(CNC(=O)C2(C)Cc3c(-c4ccc5c(c4)OCO5)ccnc3O2)cc1 (configuration not stated)	?	?	3.7µM*	4.6µM*	·	0
O=[N+]([O-])c1c(NCCCO)cc(N2CCCCCC2)c2nonc12	-6	1	?	-17%	·	1
COc1cccc(-c2nnc(NC(=O)c3ccco3)s2)c1	·	6	?	-7%	1%	-7
C=C1CC2C(CCC3(C)C2CCC3(O)C(C)=O)C2(C)CCC(=O)C=C12 (configuration not stated)	14	-3	26µM*	?	·	-92*
CCC(CC)COC(=O)C(C#N)c1nc2ccccc2nc1N1CCN(CC)CC1 (configuration not stated)	-5	-18	?	21µM*	3%	-60*
COC(=O)Nc1ccc(SCC(=O)c2ccc(Cl)cc2)cc1	0	2	?	?	3%	-62*
CSc1cccc(NC(=O)C2CCCN(C(=O)c3cnn(-c4ccc(F)cc4)c3-n3cccc3)C2)c1 (configuration not stated)	·	·	16µM*	18µM*	6%	·
Cc1cc(C)c(OCCCNCc2ccccc2)c(Br)c1	·	4	23µM*	18µM*	·	-72*
SMILES	CtBP-E1A blk	Six1-Eya2 inh	DT40 TDP1 no CPT	DT40 TDP1 CPT	TDP1 inh	IL1B secr inh
O=C(N/N=C/c1cn(-c2cccs2)nc1-c1ccccc1)c1ccccc1O	-76*	-78*	8.2µM*	13µM*	-3%	77
CCN(Cc1nc(-c2cccc(C)c2)no1)C(=O)c1ccc2c(c1)OCO2	4	-8	-6%	-5%	12%[0.0935 µM]	-69*
COc1cc(C2NC(=O)NC(C)=C2C(=O)OC2CCC(C)CC2)ccc1O (configuration not stated)	-9	-9	2%	-5%	·	-17
O=C(COc1ccc(Cl)cc1)NCCN1CCCC1	4	5	4%	5%	4%	0
CCOc1cc(N2CCOCC2)c(OCC)cc1NC(=O)Cn1cnnn1	-5	0	17%	-13%	1%	-4
COc1cccc(NC(=O)C2CCCN(S(=O)(=O)c3cccc4nsnc34)C2)c1 (configuration not stated)	-2	-2	16µM*	?	6%	-8
Cc1ccc(S(=O)(=O)c2nnn3c2nc(NCc2ccc4c(c2)OCO4)c2sccc23)cc1C	·	·	23µM*	?	3%	·
Cc1ccc(NC(=S)Nc2ccc(OC(F)F)c(Cl)c2)cc1F	5	-7	?	?	5%	-95*
COCCC(=O)N1CCCC(C(=O)c2ccc(Oc3ccccc3)cc2)C1 (configuration not stated)	2	-1	21µM*	-29%	-3%	-1
Cc1cccc(-n2c(SCC(=O)N3CC(=O)Nc4ccccc43)nc3ccccc3c2=O)c1	3	-5	23µM*	?	7%	?
Cc1c(NC(=O)Nc2ccc(Cl)c(Cl)c2)sc(=S)n1C	-7	-14	?	26µM*	·	-97*
CC(=O)c1c(N2CCCCC2)nc(=S)n(Cc2ccccc2)c1C	-14	-12	?	26µM*	0%	-18
Cc1ccc(OCC(O)Cn2c3ccccc3c3ccccc32)cc1 (configuration not stated)	7	3	13µM*	?	-8%	-84*
CCn1c(C2CC(=O)N(Cc3ccccc3)C2)nc2ccccc21 (configuration not stated)	3	0	-8%	-15%	2%	-11
Nc1ccc(O)c(-c2nc3ccccc3s2)c1	-10	-18	16µM*	13µM*	?	-7
COCCN(C(=O)c1ccco1)c1nc(-c2ccc(OC)cc2)cs1	-1	-6	16µM*	26µM*	·	24
